Test results reported in PubChem BioAssay AID1645854 (Buhrlage Lab, Dana-Farber Cancer Institute and Novartis …, 2021).
Screen size: about 47,000 compounds; about 140 (0.3%) were called active. Rule as the data show it: active = inhibition above about 30%; inactive = the rest. The sample as a whole holds a higher share of actives than the screen did.

Molecular target: Ubiquitin carboxyl-terminal hydrolase 7 (Homo sapiens) (UniProt Q93009)
Assay: inhibitors of human USP7 deubiquitinase (AID 1645854)
Settings: purified USP7, Ub-rhodamine cleavage fluorescence; at 20 µM; active compounds read high

Sequence of Ubiquitin carboxyl-terminal hydrolase 7 (Homo sapiens) (Q93009 whole entry, looked up): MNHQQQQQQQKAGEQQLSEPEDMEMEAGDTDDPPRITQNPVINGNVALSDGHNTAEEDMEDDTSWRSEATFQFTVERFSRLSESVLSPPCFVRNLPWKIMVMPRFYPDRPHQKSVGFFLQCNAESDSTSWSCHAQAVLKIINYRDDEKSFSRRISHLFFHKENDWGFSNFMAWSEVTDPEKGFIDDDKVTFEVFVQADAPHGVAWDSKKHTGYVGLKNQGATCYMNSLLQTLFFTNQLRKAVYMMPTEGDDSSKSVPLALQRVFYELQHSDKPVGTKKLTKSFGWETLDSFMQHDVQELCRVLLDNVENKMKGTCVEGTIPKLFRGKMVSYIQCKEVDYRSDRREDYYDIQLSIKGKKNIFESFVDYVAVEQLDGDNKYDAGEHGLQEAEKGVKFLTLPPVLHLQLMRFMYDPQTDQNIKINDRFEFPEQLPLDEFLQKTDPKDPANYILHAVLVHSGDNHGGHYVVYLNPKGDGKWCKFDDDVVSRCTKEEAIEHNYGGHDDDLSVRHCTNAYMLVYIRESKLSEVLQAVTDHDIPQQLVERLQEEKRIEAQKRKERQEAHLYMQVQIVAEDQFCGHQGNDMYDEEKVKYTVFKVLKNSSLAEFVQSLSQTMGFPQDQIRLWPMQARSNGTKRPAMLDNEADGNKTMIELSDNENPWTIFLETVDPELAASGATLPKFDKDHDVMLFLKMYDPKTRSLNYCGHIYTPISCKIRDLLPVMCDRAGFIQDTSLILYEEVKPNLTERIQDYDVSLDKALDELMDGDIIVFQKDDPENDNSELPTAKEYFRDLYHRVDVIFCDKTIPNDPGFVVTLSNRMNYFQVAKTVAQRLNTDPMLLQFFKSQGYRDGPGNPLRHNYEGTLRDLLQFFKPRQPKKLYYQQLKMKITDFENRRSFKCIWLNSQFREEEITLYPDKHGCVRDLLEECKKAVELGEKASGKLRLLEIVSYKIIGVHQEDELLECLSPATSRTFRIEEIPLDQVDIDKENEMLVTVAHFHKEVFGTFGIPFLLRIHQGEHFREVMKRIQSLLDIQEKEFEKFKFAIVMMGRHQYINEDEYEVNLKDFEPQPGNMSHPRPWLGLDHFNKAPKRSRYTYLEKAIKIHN

Compound | inhibition
CC(Nc1nnc(Cc2ccccc2)c(=O)[nH]1)c1ccccc1 (centres undefined) | 19.7% (inactive)
CNS(=O)(=O)c1ccc(CNC(=O)c2cc(-c3ccc(C)cc3)no2)cc1 | 4.58% (inactive)
CN1C(=O)OC2(CCN(S(=O)(=O)c3ccccc3)CC2)c2ccccc21 | 4.14% (inactive)
COc1ccc(CC(=O)N2CCC3(CC2)OC(C(=O)NCC(C)C)Cn2ccnc23)cc1 (centres undefined) | -0.841% (inactive)
Cc1c(S(=O)(=O)Nc2ccccc2F)cc(C(=O)N2CCCCC2)n1C | 5.73% (inactive)
Cc1cnn(CC(=O)N2CCCCCC2c2ccncc2)c1 (centres undefined) | -1.92% (inactive)
CCCn1nccc1C(=O)NC[C@H]1C[C@@]2(C)[C@@H](O)CCCC[C@H]2N1C(C)=O | 4.78% (inactive)
COc1ccc(OC)c(-c2cc(C(=O)N3C[C@@H]4C[C@@]5(C)[C@H](CCC[C@@H]35)N4)[nH]n2)c1 | 1.2% (inactive)
CCCNC(=O)c1nc2c(o1)CN(CC1CC1)C2 | 0.464% (inactive)
O=C(CN1C(=O)[C@@H]2CCCN2c2ncccc21)NCc1ccccc1F | -0.124% (inactive)
COc1ccccc1CNC(=O)c1nc(N2CCSCC2)c2cn(C)nc2n1 | -2.16% (inactive)
CC(C)CCN1C[C@H]2CCN(C(=O)c3cnccn3)CC[C@H]2S1(=O)=O | -4.49% (inactive)
Cc1cccc(C(C)C)c1NC(=O)c1ccc(OCc2ccccc2)cc1 | 0.214% (inactive)
Cc1ccccc1NC(=O)N1CCC(CC(=O)N2CCCCC2)CC1 | 5.39% (inactive)
COc1cccc(-n2nnc(-c3nnc(-c4ccccc4)o3)c2C)c1 | -29.9% (inactive)
Cc1cc(O)c(=O)cc2c1C[C@H]1CC(C)(C)/C=C/C[C@@]3(C)Oc4cc(=O)c(O)cc(C)c4C[C@@H]3C[C@H](O)[C@]1(C)O2 | 32.8% (active)
O=C(CN(Cc1ccccc1)S(=O)(=O)c1ccccc1)N1CCCCCC1 | -6.83% (inactive)
Cc1nccn1-c1cc(N2CCCC2)nc2ccnn12 | -3.6% (inactive)
O=C(c1nc(-c2ccc3cc[nH]c3c2)no1)N1CCN(c2nsc3ccccc23)CC1 | 2.44% (inactive)
Cc1nn(CC(=O)c2cc(C)n(-c3ccc4c(c3)OCO4)c2C)c(C)c1[N+](=O)[O-] | -2.39% (inactive)
CC12CCN(CCC(F)(F)F)CCN1C(=O)N(Cc1ccccn1)C2=O (centres undefined) | -2.02% (inactive)
O=C(Nc1ccc2c(c1)CCC2)N1CC2CN(S(=O)(=O)c3ccccc3)CC(C1)O2 | -2.8% (inactive)

Compound | inhibition
Cc1csc2nc(COc3ccccc3NC(=O)c3ccccc3)cc(=O)n12 | -2.52% (inactive)
O=C1NC2(CCN(C(=O)Cc3ccc(F)cc3)CC2)N=C1c1ccc(Cl)cc1 | -39.3% (inactive)
OCCN1CCN(CC(O)COCCOc2ccc(Cl)cc2)CC1 (centres undefined) | 6.76% (inactive)
CCN1CCN(Cc2nc3nc(C)cc(N4CCCC4)n3n2)CC1 | 0.109% (inactive)
Cc1ccccc1COC(=O)C1CCN(C2=NS(=O)(=O)c3ccccc32)CC1 | -0.994% (inactive)
CC1CCC(NC(=O)C2(C)Cc3ccccc3C(=O)N2Cc2ccccc2)CC1 (centres undefined) | -18.1% (inactive)
CCCN(C(=O)c1cccc2c1SCCC2=O)c1ccc(F)cc1 | -4.01% (inactive)
CN(C(=O)Cn1c(=O)n(CCCC(=O)N2CCc3ccccc3C2)c(=O)c2ccccc21)C1CCCCC1 | -62.2% (inactive)
COc1ccc(Cl)cc1NC(=O)C1CC(=O)NC(Nc2ccccc2)=N1 (centres undefined) | -1.4% (inactive)
c1cnc(N2CCC3(CCN(Cc4ccc5c(c4)OCO5)CC3)C2)nc1 | 6.59% (inactive)
COc1c(O)c2c3c(c1O)C(=O)[C@@]1(O)C(=C3C(C)=CC2=O)O[C@@H](C)C1(C)C | -76.3% (inactive)
CC1=NOC(CNS(=O)(=O)c2cc(C)ccc2C)C1 (centres undefined) | -0.759% (inactive)
O=C(C1CCC1)N1CCCC(c2nc(N3CCOCC3)ncc2-c2cccnc2)C1 (centres undefined) | 1.73% (inactive)
Cn1c(=O)c2ccc(C3CCN(C(=O)CN4CCCC4)C3)nc2n(C)c1=O (centres undefined) | -2.1% (inactive)
CC1CCc2nc3ccccc3c(C(=O)OCC(=O)Nc3ccc4ccccc4c3)c2C1 (centres undefined) | -6.5% (inactive)
Cc1nc(CN2CCn3c(CNC(=O)C4CC4)cnc3C2C)cs1 (centres undefined) | -127% (inactive)
O=C1CCCC2=C1C(c1ccc(O)cc1)n1ncc(C(=O)Nc3ccccc3)c1N2 (centres undefined) | 1.67% (inactive)
Cc1c(S(=O)(=O)N2CCCC2)cc(C(=O)Nc2ccccc2F)n1C | 1.4% (inactive)
COCCNc1nn2c(-c3ccc4ccccc4c3)cnc2s1 | 1.48% (inactive)
CC(C)C(=O)N[C@@H](CO)[C@H](O)c1ccc([N+](=O)[O-])cc1 | 0.416% (inactive)
COc1cc(C)c(CN2CCC3(CC2)OCCc2cnc(C)nc23)cc1C | -2.12% (inactive)
Cc1nc2sccn2c1CN1C[C@@H](c2ccccn2)[C@@]2(CCCCC(=O)N2)C1 | 5.2% (inactive)

Compound | inhibition
CCc1cnc(N2CCC3(CCN(C(=O)c4cccnc4)C3)CC2)nc1 | 1.31% (inactive)
COc1cc(C(=O)Nc2ccc(-c3nc4cnccc4o3)cc2)cc(OC)c1OC | 5% (inactive)
Cc1cc(C)n2nc(C(=O)N3CCCC(Cc4[nH]ncc4C)C3)cc2n1 (centres undefined) | -0.00929% (inactive)
Cc1ccccc1CNC(=O)CCc1nc2ccccc2c(=O)n1C | -6.78% (inactive)
CN(C)CCNC(=O)c1ccc2ccc(N(C)CC3CC3)n2c1 | -3.23% (inactive)
O=C(NCc1ccncc1)c1nc(-c2ccc(N3CCCCC3)nc2)no1 | -95.1% (inactive)
COC1=C(OC)C(=O)C(C)=C(C)C1=O | 3.62% (inactive)
Cc1cccc(N2CCN(C(=O)c3nc4cccnc4n(C)c3=O)CC2)c1C | -13.2% (inactive)
Cc1cnc(C(=O)N2CC[C@@H]3[C@H]2CCCC(=O)N3Cc2ccccc2C(F)(F)F)cn1 | -3.69% (inactive)
O=C(Nc1cccc(S(=O)(=O)N2CCCCCC2)c1)c1ccc(N2CCOCC2)c([N+](=O)[O-])c1 | 8.97% (inactive)
O=C(Nc1nc2ccc(S(=O)(=O)N3CCOCC3)cc2s1)c1cc2ccccc2oc1=O | 0.00877% (inactive)
Cn1c(SCc2ccc(Cl)cc2)nnc1-c1ccc2c(c1)OCCO2 | -49.5% (inactive)
O=C(CCN1CCOC(Cn2cncn2)C1)N1CCCCC1 (centres undefined) | 1.57% (inactive)
Cc1nc2ccccc2c(=O)n1-c1ccc(F)c(NC(=O)c2ccccc2[N+](=O)[O-])c1 | 3.02% (inactive)
Cc1cccc(S(=O)(=O)N(CC(=O)N(C)Cc2ccccc2)Cc2ccccc2)c1 | -0.03% (inactive)
CC(C)Cc1cc(-c2nn3c(-c4ccccc4Cl)nnc3s2)n[nH]1 | 7.86% (inactive)
Cc1cnc(C2COCCN2C(=O)c2c(C(C)C)noc2C)[nH]1 (centres undefined) | 4.99% (inactive)
CSc1cccc(NC(=O)CCn2c(=O)c3cccn3c3ccccc32)c1 | 5.36% (inactive)
CC(C)[C@H](Cn1nnc2ccccc21)NC(=O)c1ccc2c(c1)CCN2S(C)(=O)=O | -1.02% (inactive)
O=C1CCC2C(c3ccc4c(c3)OCO4)CC1N2Cc1ccccc1 (centres undefined) | -3.81% (inactive)
